From PubChem BioAssay AID1745847 (National Center for Advancing Translational Sciences (NCATS), 2022) come the findings set out here.

Structures are written as SMILES. Hit rate of the full screen: of about 2,100 compounds, about 670 (32%) were called active. Not shown: some 50% with an inconclusive outcome. Calls follow the shape of the dose curve; as a rule, active = well fitted inhibition curve with a large enough effect; inconclusive = small, poorly fitted or top-dose-only effect; inactive = no such curve, though single readings can be large or run the other way. The list shows a part of the results.
% is scaled to controls: 0 for no effect and ±100 for the full control effect; potency is read from the fitted curve at half-maximal effect.

This experiment can be described thus: CMV-Luciferase Counterscreen for Inhibitors of ATXN expression. Also: nearly all actives have a fitted effect of over 55% in size. Particulars: HEK-293 CMV-luciferase reporter, luminescence, 24 h; series mostly up to 57.5 µM; activity change, negative = inhibition: at the top concentration.
Consider `O=C(CNC(=O)c1ccccc1F)N/N=C/c1cc(Br)ccc1OC(=O)/C=C/c1ccco1`, for which the Potency is 12.6 µM (active).
Consider `Cc1nnc(N/N=C/c2ccccn2)[nH]c1=O`, for which the Potency was 1.78 µM (active).
Same read-out and setting: the same measure for `O=C(CN1CC(c2ccccc2)CC1=O)N/N=C/c1cc(Br)ccc1O` (configuration not stated): 10 µM (active).
`Cc1ccsc1/C=C/C1=Cc2c(sc(NC(=O)CSc3n[nH]c(N)n3)c2C#N)C(C)(C)C1`: the “activity change, negative = inhibition” value is -26.7% (inactive).
Take `O=c1cc(N2CCN(c3ccccc3)CC2)[nH]c(=O)n1C1CCCCC1`: the “activity change, negative = inhibition” value was 100% (inactive).
`OCCN(Cc1ccccc1)CC(O)COc1ccc(-c2ccccc2)cc1` (configuration not stated): the “activity change, negative = inhibition” value is -22.7% (inactive).
Regarding `COCCCNCCCOc1ccc(Cl)cc1C(C)(C)C`, the Potency is 22.4 µM (active).
For the molecule `Cc1cccc(OCC(=O)Nc2ccc3c(c2)nc(CCN2CCN(c4ccccn4)CC2)n3C)c1`, the Potency was 14.1 µM (active).
On the same count and under the same terms, in the case of `CN(Cc1ccccc1)C(=O)c1ccc(NC(=O)C2CCN(C(=O)OC(C)(C)C)CC2)cc1` it was 7.08 µM (active).
For `Cn1nnnc1Sc1ncnc2scc(-c3ccc[nH]3)c12`, the Potency is 20 µM (active).
With `O=C(c1ccc(-c2nnc(Nc3cccc(Cl)c3)c3ccccc23)cc1)N1C[C@H]2C[C@H](C1)c1cccc(=O)n1C2`, the activity change, negative = inhibition was 46% [at 11.4 µM] (inactive).
With `O=C(Cn1c(=O)n(CC(=O)NCc2ccccc2)c2ccccc21)NCc1ccccc1`, the “activity change, negative = inhibition” value was 22.5% (inactive).
With `CCCCOc1ccccc1NC(=O)Cn1c(-c2nonc2N)nc2ccccc21`, the “activity change, negative = inhibition” value was -2.18% (inactive).
Still for that read-out and setting: in the case of `Cc1ccc(S(=O)(=O)c2cc3cc(Br)ccc3oc2=O)cc1` it was -15.7% (inactive); in that of `N#Cc1c(N)n(C2OC(CO)C(O)C2O)c2ncnc(N)c12` (configuration not stated), -38.9% (inactive).
For `CCOC(=O)Cn1cc(C(=O)c2ccco2)c2ccccc21`, the activity change, negative = inhibition was -4.82% [at 11.4 µM] (inactive).
On to `CCOc1ccc(/C=C/[N+](=O)[O-])c2ccccc12`, for which the Potency was 15.8 µM (active).
In the case of `CCCC(=O)NC(c1ccc(C(C)C)cc1)c1ccc2cccnc2c1O` (configuration not stated), the Potency was 0.355 µM (active).
On the same count and under the same terms, the same measure for `O=C(NCc1ccccc1)C1=C[C@@H](c2csc3ccccc23)C[C@@H](OCCCCO)O1`: 3.55 µM (active).
Take `S=C(NCc1cccnc1)Nc1ccc(Oc2ccc(Cl)cc2)cc1`: the Potency is 10 µM (active).
Still for that read-out and setting: in the case of `O=C(NN=Cc1c(O)ccc2ccccc12)c1ccc2c(c1)OCO2` it was 2.24 µM (active); in that of `O=c1cc(-c2ccccc2Cl)oc2c([N+](=O)[O-])c(O)cc(O)c12`, 1.26 µM (active).
Regarding `CCOP(=O)(OCC)C(Cc1ccccc1)N=C(c1ccccc1)c1ccccc1` (configuration not stated), the Potency is 22.4 µM (active).
Take `Cn1c(-[n+]2c(-c3ccccc3)cc(-c3ccccc3)cc2-c2ccccc2)nc2c([N+](=O)[O-])cccc21`: the activity change, negative = inhibition was 0.1% [at 11.4 µM] (inactive).
On to `COc1ccc(CCNC(=O)c2cc(-c3cc(C)cc(C)c3O)n[nH]2)cc1OC`, for which the Potency was 20 µM (active).
As to `Cc1c(C(=O)N/N=C/c2c(O)ccc3ccccc23)nnn1-c1nonc1N`, the Potency is 0.282 µM (active).
As for `C(=N\Nc1ccc2nncn2n1)/c1ccccn1`, the Potency was 17.8 µM (active).
